“And” between values parts separate entries of the source, which are not always exact repeats. Equal values may be shown once. Some structures have more than one record in an assay (separate samples or runs), and their calls can disagree. The source made the active and inactive calls. Unless noted, no rule for the calls is given here.
How the values were obtained:
[1] = test system: Wnt5a (protein binding on small-molecule microarray); test: Wnt5a binders on small-molecule microarray, primary screen, biophysical, 635/667 nm fluorescence (AID 1142); details: 635 nm fluorescence, higher = more signal;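 also: fluorescence read at 667 nm with signal to noise per printed feature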
[2] = cell viability in Huh7 cells, primary screen, cytotoxicity control for HCV replication inhibitor project, CellTiter-Glo luminescence, basal, 48 h (AID 1143); details: Huh7 HCV replicon, higher = more signal, called active from +8 up or from −8 down;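 also: Huh7 hepatoma cells carrying a hepatitis C replication reporter with no stimulus; test concentration not given here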
[3] = P. aeruginosa biofilm formation inhibitors, primary screen, PAO1 strain, BacTiter-Glo luminescence, LB-PBS (AID 1144); details: 12 h, higher = more signal
[4] = CREB reporter modulators without forskolin, primary screen, cell-based, PC12, CRE-LacZ reporter, unstimulated (AID 1145); details: no forskolin, luminescence, 4.5 h, higher = more signal, called active from +8 up or from −8 down
[5] = CREB reporter modulators under forskolin, primary screen, cell-based, PC12, CRE-LacZ reporter, forskolin-stimulated (AID 1146); details: luminescence, 4.5 h, higher = more signal, called active from +8 up or from −8 down;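 also: PC12 cells with 6xCRE LacZ reporter stimulated by forskolin 10 µM; beta-galactosidase reporter signal reflecting CREB driven transcription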
[6] = biological target: Streptavidin (Streptomyces avidinii) (UniProt P22629); test: streptavidin binders on small-molecule microarray, primary screen, artefact control for SMM compound annotation, biophysical, 635/667 nm fluorescence (AID 1147); details: streptavidin binding, higher = more signal;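 also: signal reflects streptavidin binding to arrayed compounds as a control protein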
[7] = small-molecule binders of probe aInhba, primary screen, biochemical, small-molecule microarray, 635/667 nm fluorescence (AID 1148); details: higher = more signal;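 also: score merges 667nm spot fluorescence with signal-to-noise for antibody binding to printed compounds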
Torsin-1A (Homo sapiens) [8] = biological target: Torsin-1A (Homo sapiens) (UniProt O14656); test: torsin A binders from cell lysate, primary screen, small-molecule microarray, wild-type, 635/667 nm (AID 1149); details: COS7 hTOR1A-WT lysate, 635 nm fluorescence, higher = more signal
Torsin-1A (Homo sapiens) [9] = biological target: Torsin-1A (Homo sapiens) (UniProt O14656); test: small-molecule binders of mutant TOR1A in lysate, primary screen, cell lysate, small-molecule microarray, COS7 lysate, 635/667 nm fluorescence (AID 1150); details: COS7 hTOR1A mutant lysate, 635 nm fluorescence, higher = more signal;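 also: score pools 667 nm emission and signal to noise measuring lysate protein binding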
[10] = test system: Sonic hedgehog protein (Shh); test: small-molecule binders of Shh protein, primary screen, biochemical, small-molecule microarray, 635/667 nm fluorescence (AID 1151); details: small-molecule microarray binding, 635 nm fluorescence; higher = more signal;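 also: Shh protein binding to compounds spotted on small-molecule microarray slides; score combines spot fluorescence intensity with signal-to-noise across triplicate slides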
[11] = E. coli DRC41 culture turbidity changes, primary screen, E. coli filamentation inducer project, strain DRC41, OD650, 48 h (AID 1152);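 also: E. coli MC1000 strain DRC41 lacking acrAB efflux pump and sulA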; details: E. coli DRC41 (acrAB sulA), higher = more signal, called active from +8 up or from −8 down
[12] = small-molecule binders of probe aLefty1, primary screen, biochemical, small-molecule microarray, 635/667 nm fluorescence (AID 1153); details: higher = more signal;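 also: score merges spot fluorescence with signal-to-noise ratio from the scanned slide images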
[13] = PSAC antagonists in infected red cells, primary screen, cell-based, P. falciparum Indochina, OD700, 1 h (AID 1154); details: P. falciparum Indochina infected RBC osmotic lysis, higher = more signal, called active from +8 up or from −8 down
[14] = PSAC antagonists in infected red cells, primary screen, cell-based, P. falciparum Indochina, OD700, 2 h (AID 1155);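 also: lysis reports solute entry through the parasite surface anion channel PSAC; channel blockers reduce lysis of infected cells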; details: P. falciparum Indochina infected erythrocytes, osmotic lysis OD700; higher = more signal, called active from +8 up or from −8 down
[15] = osmotic lysis modulators in infected erythrocytes, primary screen, PSAC antagonist project, cell-based, P. falciparum Indochina, OD700, 3 h (AID 1156); details: higher = more signal, called active from +8 up or from −8 down
[16] = PSAC antagonists in infected red cells, primary screen, cell-based, P. falciparum Indochina, OD700, 18 h (AID 1157); details: P. falciparum Indochina infected erythrocytes, osmotic lysis OD700, 18 h; higher = more signal, called active from +8 up or from −8 down
[17] = modulators of S6 phosphorylation in cells, primary screen, cell-based, A549, cytoblot, luminescence, serum-stimulated (AID 1158); details: A549 phospho-S6 cytoblot, 5 h, higher = more signal;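 also: serum-stimulated A549 lung adenocarcinoma cells; signal is phosphorylated S6 detected by cytoblot immunostaining with HRP secondary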
[18] = biological target: NADPH oxidase 2 (Homo sapiens) (UniProt P04839); test: NOX2-dependent H2O2 signal modulators, primary screen, NOX inhibitor project, cell-based, HEK293-NOX2, PMA-stimulated, Amplex Red fluorescence (AID 1159); details: 45 min, higher = more signal, called active from +8 up or from −8 down; also: test concentration not given here
[19] = biological target: NADPH oxidase 4 (Homo sapiens) (UniProt Q9NPH5); test: NOX4-dependent H2O2 signal modulators, primary screen, NOX inhibitor project, cell-based, HEK293-NOX4, tetracycline-induced, Amplex Red fluorescence (AID 1160); details: 45 min, higher = more signal, called active from +8 up or from −8 down
[20] = biological target: NADPH oxidase 5 (Homo sapiens) (UniProt Q96PH1); test: NOX5-dependent H2O2 signal modulators, primary screen, NOX inhibitor project, cell-based, HEK293-NOX5, Amplex Red fluorescence (AID 1161); details: HEK293-NOX5, ionomycin, 45 min, higher = more signal
NADPH oxidase 5 (Homo sapiens), sequence (Q96PH1 whole entry, looked up): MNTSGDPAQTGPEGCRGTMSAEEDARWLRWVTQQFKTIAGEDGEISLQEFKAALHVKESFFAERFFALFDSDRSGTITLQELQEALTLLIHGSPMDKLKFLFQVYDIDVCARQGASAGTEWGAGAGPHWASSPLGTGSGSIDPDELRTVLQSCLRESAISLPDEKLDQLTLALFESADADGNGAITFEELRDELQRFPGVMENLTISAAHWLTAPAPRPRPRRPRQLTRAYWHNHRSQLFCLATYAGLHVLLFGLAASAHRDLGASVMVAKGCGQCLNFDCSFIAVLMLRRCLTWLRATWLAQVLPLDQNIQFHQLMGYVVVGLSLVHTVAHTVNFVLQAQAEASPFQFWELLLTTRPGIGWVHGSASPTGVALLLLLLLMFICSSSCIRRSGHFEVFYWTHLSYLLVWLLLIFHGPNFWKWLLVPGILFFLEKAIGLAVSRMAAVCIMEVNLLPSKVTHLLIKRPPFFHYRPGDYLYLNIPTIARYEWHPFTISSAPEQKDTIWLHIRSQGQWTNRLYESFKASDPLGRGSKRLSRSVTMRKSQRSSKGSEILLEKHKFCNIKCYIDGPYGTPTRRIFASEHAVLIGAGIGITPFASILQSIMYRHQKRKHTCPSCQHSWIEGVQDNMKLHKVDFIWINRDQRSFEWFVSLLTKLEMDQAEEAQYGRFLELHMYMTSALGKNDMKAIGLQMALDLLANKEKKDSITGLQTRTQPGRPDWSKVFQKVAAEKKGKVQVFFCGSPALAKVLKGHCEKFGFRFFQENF

NADPH oxidase 2 (Homo sapiens), sequence (P04839 whole entry, looked up): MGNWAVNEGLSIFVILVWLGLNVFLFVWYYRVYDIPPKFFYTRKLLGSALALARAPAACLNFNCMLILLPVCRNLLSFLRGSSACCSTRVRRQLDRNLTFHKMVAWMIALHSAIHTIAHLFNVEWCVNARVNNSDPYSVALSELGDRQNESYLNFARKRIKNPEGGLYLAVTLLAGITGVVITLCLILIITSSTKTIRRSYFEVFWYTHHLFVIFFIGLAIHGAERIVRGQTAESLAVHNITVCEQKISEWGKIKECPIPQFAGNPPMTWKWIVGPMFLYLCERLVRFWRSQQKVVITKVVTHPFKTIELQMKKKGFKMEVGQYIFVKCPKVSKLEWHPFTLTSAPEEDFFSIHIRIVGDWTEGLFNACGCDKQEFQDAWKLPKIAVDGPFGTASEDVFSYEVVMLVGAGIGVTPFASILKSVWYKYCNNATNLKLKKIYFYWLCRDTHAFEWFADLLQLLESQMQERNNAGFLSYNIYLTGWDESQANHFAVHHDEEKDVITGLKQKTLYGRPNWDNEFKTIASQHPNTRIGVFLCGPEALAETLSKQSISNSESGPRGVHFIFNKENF
Streptavidin (Streptomyces avidinii), sequence (P22629 whole entry, looked up): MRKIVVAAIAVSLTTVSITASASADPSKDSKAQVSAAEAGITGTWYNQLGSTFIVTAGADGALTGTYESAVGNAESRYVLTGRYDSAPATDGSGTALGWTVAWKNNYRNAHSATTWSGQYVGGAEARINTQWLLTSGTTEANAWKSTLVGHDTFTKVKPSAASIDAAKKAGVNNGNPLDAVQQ
Torsin-1A (Homo sapiens), sequence (O14656 whole entry, looked up): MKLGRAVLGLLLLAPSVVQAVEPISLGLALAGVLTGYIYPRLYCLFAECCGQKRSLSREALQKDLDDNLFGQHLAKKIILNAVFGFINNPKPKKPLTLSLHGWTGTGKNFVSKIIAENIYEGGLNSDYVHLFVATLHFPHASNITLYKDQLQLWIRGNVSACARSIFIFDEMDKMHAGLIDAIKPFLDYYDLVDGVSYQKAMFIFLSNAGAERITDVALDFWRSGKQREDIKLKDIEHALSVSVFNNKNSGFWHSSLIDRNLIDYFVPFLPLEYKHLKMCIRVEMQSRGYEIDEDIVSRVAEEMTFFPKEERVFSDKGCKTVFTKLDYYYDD
NADPH oxidase 4 (Homo sapiens), sequence (Q9NPH5 whole entry, looked up): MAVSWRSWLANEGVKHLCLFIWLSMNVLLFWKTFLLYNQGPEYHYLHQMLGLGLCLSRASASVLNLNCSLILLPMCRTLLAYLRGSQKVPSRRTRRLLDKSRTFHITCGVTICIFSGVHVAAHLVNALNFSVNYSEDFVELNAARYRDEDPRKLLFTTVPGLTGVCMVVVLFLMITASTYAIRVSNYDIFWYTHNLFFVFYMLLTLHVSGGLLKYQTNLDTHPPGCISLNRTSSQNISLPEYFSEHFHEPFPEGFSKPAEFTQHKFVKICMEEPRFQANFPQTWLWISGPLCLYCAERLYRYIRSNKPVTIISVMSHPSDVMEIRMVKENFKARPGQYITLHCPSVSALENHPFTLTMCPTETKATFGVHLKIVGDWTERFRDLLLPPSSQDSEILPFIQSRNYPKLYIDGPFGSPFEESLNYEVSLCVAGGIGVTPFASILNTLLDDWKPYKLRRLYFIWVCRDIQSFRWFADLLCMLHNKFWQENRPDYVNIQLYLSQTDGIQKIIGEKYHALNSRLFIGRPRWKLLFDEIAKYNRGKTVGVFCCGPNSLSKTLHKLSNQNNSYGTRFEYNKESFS

SMILES | composite z-score [1] | z-score [2] | z-score [3] | z-score [4] | z-score [5] | composite z-score [6] | composite z-score [7] | composite z-score (Torsin-1A (Homo sapiens) [8]) | composite z-score (Torsin-1A (Homo sapiens) [9]) | composite z-score [10] | z-score [11] | composite z-score [12] | z-score [13] | z-score [14] | z-score [15] | z-score [16] | z-score [17] | z-score [18] | z-score [19] | z-score [20]
CC(C)=CCCC(C)=CCON=C1C[C@@H](O)[C@@H](O)[C@@H]2[C@@H]3C(=O)N([C@@H](C)c4ccccc4)C(=O)[C@@H]3CC[C@H]12 | 0.111 | -3.97 (inactive) | 1.09 (inactive) | -0.295 (inactive) | -0.323 (inactive) | 0.0138 | -0.233 | 0.594 | 0.26 | 1.18 | -0.125 (inactive) | -0.0603 | 11.1 (active) | 0.362 (inactive) | 1.3 (inactive) | -0.944 (inactive) | 1.27 | -1.06 (inactive) | -0.306 (inactive) | -4.23
C=CCN(C(=O)C(c1cccs1)N(CCOCCO)C(=O)/C=C\C(=O)O)c1ccc(OC)cc1 (centres undefined) | -0.459 and -0.385 | -0.751 (inactive) and -0.299 (inactive) | -2.23 (inactive) | -1.58 (inactive) and -0.749 (inactive) | -0.418 (inactive) and -1.15 (inactive) | -1.09 and -2.3 | -0.128 and -0.208 | -0.16 and -1.77 | -1.17 and -0.642 | -0.452 and 0.0229 | 3.55 (inactive) and 2.87 (inactive) | -0.262 and -0.142 | 0.195 (inactive) and -0.888 (inactive) | -0.567 (inactive) and -0.967 (inactive) | 0.0684 (inactive) and -1.43 (inactive) | -0.922 (inactive) and -0.842 (inactive) | 2.24 and 0.28 | 0.118 (inactive) and -0.448 (inactive) | -0.578 (inactive) and -1.19 (inactive) | -0.0456 and 0.0347
C#CCCCON=C1C[C@@H](O)[C@@H](O)[C@@H]2[C@@H]3C(=O)N(C4CCCCC4)C(=O)[C@@H]3CC[C@H]12 | -0.176 | -0.379 (inactive) | 0.353 (inactive) | -0.474 (inactive) | -0.236 (inactive) | 1.03 | -0.101 | 1.06 | 0.0924 | -0.105 | 0.747 (inactive) | -0.147 | 0.869 (inactive) | -0.68 (inactive) | 0.403 (inactive) | -0.113 (inactive) | -0.126 | -1.26 (inactive) | -0.426 (inactive) | -2.7
CCCNC(=O)OC[C@H]1O[C@H](CCON=C(C)CCC(=O)OC[C@H]2O[C@H](C#Cc3ccccc3)C=C[C@@H]2Oc2ccc(C)cc2)C=C[C@@H]1Oc1ccc(OC)cc1 | -0.284 | -0.538 (inactive) | -0.145 (inactive) | -0.729 (inactive) | 0.872 (inactive) | 1.07 | -0.103 | -0.474 | -0.352 | 0.0277 | 0.181 (inactive) | -0.0917 | 0.77 (inactive) | 0.329 (inactive) | -0.107 (inactive) | 0.097 (inactive) | -0.591 | 0.333 (inactive) | 0.854 (inactive) | -0.746
CCOC(=O)NN=C1C[C@@H](O)[C@@H](O)[C@@H]2[C@@H]3C(=O)N(Cc4ccccc4)C(=O)[C@@H]3CC[C@@H]12 | -0.0099 | 0.162 (inactive) | -0.0519 (inactive) | 0.52 (inactive) | 0.0513 (inactive) | -0.199 | -0.178 | 0.832 | 0.304 | 0.773 | -2.78 (inactive) | -0.641 | 1.04 (inactive) | 0.628 (inactive) | 0.979 (inactive) | 0.403 (inactive) | -0.154 | -0.6 (inactive) | -0.393 (inactive) | -0.365
O=C1NC(=O)C2C1C=CC(C(O)c1ccc([N+](=O)[O-])cc1)N2Nc1ccc(Cl)cc1Cl (centres undefined) | 0.283 and 0.0563 | -0.311 (inactive) and -0.861 (inactive) | -1.48 (inactive) and -2.27 (inactive) | 0.812 (inactive) and 0.443 (inactive) | 0.479 (inactive) and -0.492 (inactive) | 0.404 and 0.519 | 0.0301 and 0.175 | 0.339 and 1.2 | 0.703 and 1.22 | -0.274 and -0.13 | 0.302 (inactive) and 1.01 (inactive) | 0.134 and 0.623 | 9.67 (active) and 3.11 (inactive) | 0.913 (inactive) and 0.168 (inactive) | 0.538 (inactive) and -0.138 (inactive) | -0.988 (inactive) and -1.28 (inactive) | 0.474 and 0.7 | 0.313 (inactive) and 0.609 (inactive) | -5.29 (inactive) and -4.55 (inactive) | -1.98 and -1.75
C=CCN(CCCCC)C(=O)C(c1cccs1)N(C(=O)/C=C\C(=O)O)c1c(Cl)cccc1CO (centres undefined) | -0.473 and -1.02 | 0.497 (inactive) and 0.165 (inactive) | 0.858 (inactive) and 2.29 (inactive) | 0.605 (inactive) and -0.212 (inactive) | 1.2 (inactive) and 0.266 (inactive) | -1.34 and -1.63 | -0.202 and -0.233 | -2.37 and -3.28 | -0.23 and -2.06 | -1.14 and -0.909 | -0.316 (inactive) and -0.346 (inactive) | 0.0005 and -1.11 | -0.501 (inactive) and 0.334 (inactive) | 0.092 (inactive) and 0.571 (inactive) | -0.0324 (inactive) and -0.0069 (inactive) | 0.257 (inactive) and 0.404 (inactive) | -0.122 and -0.137 | 0.306 (inactive) and 0.277 (inactive) | -0.584 (inactive) and -0.408 (inactive) | 0.212 and 0.29
CC(C)N1CC=CC23O[C@@H]4C=CCCOC(=O)C4[C@H]2C(=O)N(C(C)CO)[C@@H]3C1=O (some centres undefined) | 0.797 and -0.143 | -0.909 (inactive) and 0.0354 (inactive) | – | -0.631 (inactive) and -0.753 (inactive) | -0.0522 (inactive) and -0.428 (inactive) | -0.55 and 1.17 | -0.128 and -0.176 | 0.0687 and -0.403 | -0.0439 and 0.0427 | -0.0042 and -0.188 | 2.39 (inactive) and 2.01 (inactive) | 0.0004 and -0.147 | 0.339 (inactive) and 1.47 (inactive) | -0.917 (inactive) and -0.564 (inactive) | -0.0544 (inactive) and 0.331 (inactive) | -1.54 (inactive) and -0.97 (inactive) | 0.22 and -0.109 | 1.94 (inactive) and 1.59 (inactive) | 0.808 (inactive) and 0.594 (inactive) | 2.17 and 1.76
CC(CO)N1C(=O)[C@@H]2C3C(=O)OCCC=C[C@H]3OC23C=CCN(c2ccc(Cl)cc2)C(=O)[C@@H]13 (some centres undefined) | -0.396 and -0.34 | -0.666 (inactive) and -0.787 (inactive) | 1.06 (inactive) and 0.664 (inactive) | 0.187 (inactive) and 0.325 (inactive) | -0.613 (inactive) and 0.478 (inactive) | -0.9 and 0.152 | -0.111 and 0.0541 | -1.09 and -1.53 | -2.42 and -1.49 | -0.359 and 0.829 | -0.0529 (inactive) and -0.655 (inactive) | -0.142 and 0.422 | 0.725 (inactive) and 3.92 (inactive) | 1.02 (inactive) and 0.352 (inactive) | 0.741 (inactive) and 0.968 (inactive) | 0.817 (inactive) and 0.0372 (inactive) | -0.7 and -0.574 | 1.59 (inactive) and 1.47 (inactive) | 1.03 (inactive) and 1.11 (inactive) | 2.46 and 2.5
CCOC(=O)[C@H](CC(C)C)NC(=O)CCC1CC(OC(=O)NCc2cccc3ccccc23)CC2(CCCC(COC(=O)NCc3ccccc3)O2)O1 (some centres undefined) | -0.147 | -0.649 (inactive) | -0.583 (inactive) | 0.286 (inactive) | 1.5 (inactive) | -0.339 | 0.0038 | -1.07 | -0.964 | -0.0293 | -0.42 (inactive) | -0.393 | 0.56 (inactive) | -0.166 (inactive) | -1.33 (inactive) | 0.097 (inactive) | -0.194 | 0.209 (inactive) | 0.0251 (inactive) | 0.281
O=C(NN=C1C[C@@H](O)[C@@H](O)[C@@H]2[C@@H]3C(=O)N(Cc4ccc5c(c4)OCO5)C(=O)[C@@H]3CC[C@H]12)OCc1ccccc1 | 0.627 | 0.0294 (inactive) | 1.54 (inactive) | -1.29 (inactive) | 0.383 (inactive) | -0.872 | -0.0245 | 2.05 | 0.392 | -0.858 | 1.2 (inactive) | 0.126 | 37 (active) | 14.8 (active) | 0.833 (inactive) | 1.24 (inactive) | -0.241 | -1.32 (inactive) | 0.0354 (inactive) | 0.664

From PubChem BioAssay
